According to the supplement of paper PMC9135407:
Where a name gives a salt, the structure may show the parent alone.

These molecules were tested on primary human hepatic stellate cells (donor 1) (assay: PSMB2 reference mRNA level vs DMSO (fold); higher = more PSMB2 expression). Details: 48 h.
Method: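 Secondary qRT-PCR screen in primary human HSCs (donor 1), 384-well plates, with compounds dispensed in quadruplicate and incubated for 48 h. Cells-to-CT lysates were used for multiplexed TaqMan qPCR of ACTA2 or COL1A1 with PSMB2 as reference. Fold changes versus DMSO come from a linear model (Ct_gene ~ Ct_PSMB2 + plate + chemical). A hit is defined as COL1A1 and ACTA2 FC <0.5 (FDR <0.05) with PSMB2 between 0.2 and 2.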

| SMILES | PSMB2 reference mRNA level |
| --- | --- |
| O=C(Nc1cc(C(F)(F)F)cc(C(F)(F)F)c1)c1cc(Cl)ccc1O (33.3333 µM) | 1.2 |
| Cc1[nH]c(/C=C2\C(=O)Nc3ccc(S(=O)(=O)N(C)c4cccc(Cl)c4)cc32)c(C)c1C(=O)N1CCN(C)CC1 (33.3333 µM) | 0.98 |
| COC(=O)N[C@H](C(=O)N1CCC[C@H]1c1ncc(-c2ccc(-c3ccc(-c4cnc([C@@H]5CCCN5C(=O)[C@@H](NC(=O)OC)C(C)C)[nH]4)cc3)cc2)[nH]1)C(C)C (33.3333 µM) | 3.28 |
| c1cc(OCCN2CCCCC2)cc(-c2n[nH]c3ccc(-c4nnc[nH]4)cc23)c1 (33.3333 µM) | 0.677 |
| Cc1cc(C(=O)Nc2cc(Nc3ccc4c(/C=C/c5ccccn5)n[nH]c4c3)ccc2F)n(C)n1 (33.3333 µM) | 0.985 |
| CCN(CC)CCCCNc1ncc2cc(-c3c(Cl)cccc3Cl)c(NC(=O)NC(C)(C)C)nc2n1 (33.3333 µM) | 0.792 |
| Cc1cccc(Nc2nc(-c3ccncc3)cs2)c1 (11.1 µM) | 1.45 |
| COc1ccc(NS(=O)(=O)c2sc3ccc(Cl)cc3c2C)cc1N1CCNCC1 (33.3333 µM) | 0.507 |
| O=C(O[C@H]1CN2CCC1CC2)N1CCc2ccccc2[C@@H]1c1ccccc1 [Solifenacin succinate] (33.3333 µM) | 0.935 |
| C[C@H]1O[C@@H](O[C@H]2[C@@H](O)C[C@H](O[C@H]3[C@@H](O)C[C@H](O[C@H]4CC[C@@]5(C)[C@H](CC[C@@H]6[C@@H]5C[C@@H](O)[C@]5(C)[C@@H](C7=CC(=O)OC7)CC[C@]65O)C4)O[C@@H]3C)O[C@@H]2C)C[C@H](O)[C@@H]1O [Digoxin] (33.3333 µM) | 1.06 |
| CNC(=O)[C@@H](Cc1ccccc1)N(C)C(=O)[C@@H](Cc1ccc2ccccc2c1)N(C)C(=O)/C=C/CC(C)(C)N [Tabimorelin] (33.3333 µM) | 1.83 |
| CCC/C=C\C=C/C(=O)N[C@@H](CC(N)=O)C(=O)NC(CC(N)=O)C(=O)N[C@@H](C(=O)N[C@H](CCCN)C(=O)N[C@@H](C(=O)N[C@@H](C(=O)N[C@@H](C(=O)N[C@H](C(=O)N[C@@H](Cc1ccccc1)C(=O)N[C@H](CCCN)C(=O)NC(C(=O)N[C@H](C(=O)NC(C(=O)NCC(=O)N[C@@H](CC(C)C)C(=O)N[C@H](C)C(=O)NC(C(=O)O)C1CCC(O)C(Cl)C1)C1CCC(O)CC1)[C@H](C)O)C1CCC(O)CC1)[C@H](C)O)C1CCC(O)CC1)C1CCC(O)CC1)[C@H](C)O)C1CCC(O)CC1 (stereo not given in full) (33.3333 µM) | 0.369 |
| CCCCc1oc2ccccc2c1C(=O)c1cc(I)c(OCCN(CC)CC)c(I)c1 (33.3333 µM) | 0.537 |
| CCN(CC)CCNC(=O)c1c(C)[nH]c(/C=C2\C(=O)Nc3ccc(F)cc32)c1C (6.66667 µM) | 2.81 |
| CNCc1ccc(-c2[nH]c3cc(F)cc4c3c2CCNC4=O)cc1 (33.3333 µM) | 0.974 |
| NC[C@@H]1O[C@H](C23CC4CC(CC(C4)C2)C3)Cc2c1ccc(O)c2O (33.3333 µM) | 0.00124 |
| C[C@@H](CN1CCC(n2c(=O)[nH]c3cc(Cl)ccc32)CC1)NC(=O)c1ccc2ccccc2c1 (33.3333 µM) | 0.16 |
| CN1CCC(CNc2ccc3ncc(-c4cccc(OC(F)(F)F)c4)n3n2)CC1 (6.66667 µM) | 0.712 |
| CNCCCC12CCC(c3ccccc31)c1ccccc12 [Maprotiline hydrochloride] (33.3333 µM) | 1.89 |
| CN1CCCN(C(c2ccccc2)c2ccc(Cl)cc2)CC1 (stereo not given) [Homochlorcyclizine dihydrochloride] (33.3333 µM) | 1.19 |

| SMILES | PSMB2 reference mRNA level |
| --- | --- |
| C[C@]12CC[C@H](O)CC1=CC[C@@H]1[C@@H]2CC[C@]2(C)C(n3cnc4ccccc43)=CC[C@@H]12 [Galeterone] (33.3333 µM) | 0.0945 |
| O=S(=O)(NCCNC/C=C/c1ccc(Br)cc1)c1cccc2cnccc12 [H-89, Dihydrochloride] (11.1 µM) | 1.02 |
| CCNC(=O)c1noc(-c2cc(C(C)C)c(O)cc2O)c1-c1ccc(CN2CCOCC2)cc1 (11.1 µM) | 1.72 |
| CCCCCCCCc1ccc(CCC(N)(CO)CO)cc1 [Fingolimod (FTY720) HCl] (11.1 µM) | 3.91 |
| Cc1ccc2c(c1)c1c3n2CCNC3CCC1 (stereo not given) [Pirlindole mesylate] (20.6667 µM) | 0.807 |
| CN1CCN(Cc2ccc(-c3cnc4[nH]cc(-c5ccc6[nH]ccc6c5)c4c3)cc2)CC1 (6.66667 µM) | 0.507 |
| CC(/C=C/C(=O)NO)=C\[C@@H](C)C(=O)c1ccc(N(C)C)cc1 [Trichostatin A] (3.33333 µM) | 1.36 |
| CC[C@]1(O)C[C@@H]2CN(CCc3c([nH]c4ccccc34)[C@@](C(=O)OC)(c3cc4c(cc3OC)N(C)[C@H]3[C@@](O)(C(=O)OC)[C@H](OC(C)=O)[C@]5(CC)C=CCN6CC[C@]43[C@@H]65)C2)C1 [Vinblastine sulfate] (33.3333 µM) | 0.0998 |
| CN(C)CCCCC(=O)Nc1ccc(NC(=S)NC(=O)c2ccc(C(C)(C)C)cc2)cc1 [Tenovin-6] (33.3333 µM) | 0.000996 |
| Cc1ccc(NC(=O)C(C)C)cc1C1CCN(Cc2ccc(Oc3ccc(F)c(F)c3)cc2)CC1 (33.3333 µM) | 2.26 |
| NC1(c2ccc(-c3nc4ccn5c(=O)[nH]nc5c4cc3-c3ccccc3)cc2)CCC1 (11.1 µM) | 3.72 |
| CC#CCOC(=O)c1c(C)nc2sc3c(c2c1N)CCC(O)C3 (stereo not given) (33.3333 µM) | 0.434 |
| CCN(CC)CC#CCOC(=O)C(O)(c1ccccc1)C1CCCCC1 (stereo not given) [Oxybutynin chloride] (16.9333 µM) | 1.08 |
| CCN(CC)CCOc1ccc(Cc2ccccc2)cc1 [DPPE fumarate] (33.3333 µM) | 0.798 |
| O=C1NCN(c2ccccc2)C12CCN(CCCC(c1ccc(F)cc1)c1ccc(F)cc1)CC2 [Fluspirilene] (14.0333 µM) | 1.38 |
| O=C(c1ccc(/C=C/c2n[nH]c3ccccc23)cc1)N1CCNCC1 (33.3333 µM) | 0.0479 |
| CC(C)(C)c1cc(NC(=O)Nc2ccc(-c3cn4c(n3)sc3cc(OCCN5CCOCC5)ccc34)cc2)no1 [Quizartinib  (AC220)] (11.1 µM) | 2.12 |
| Nc1ccc(C(=O)Nc2cccc(-c3nc(N4CCOCC4)c4oc5ncccc5c4n3)c2)cn1 (6.66667 µM) | 3.27 |
| CNCCC(Oc1ccc(C(F)(F)F)cc1)c1ccccc1 (stereo not given) [Fluoxetine hydrochloride] (33.3333 µM) | 0.204 |
| C#C[C@]1(O)CC[C@H]2[C@@H]3CCC4=Cc5oncc5C[C@]4(C)[C@H]3CC[C@@]21C [Danazol] (33.3333 µM) | 0.993 |
